From PubChem BioAssay (Tox21) come the findings set out here.

Test [1] can be described thus: qHTS assay to identify small molecule antagonists of the estrogen related receptor (ERR) signaling pathway from Tox21 library - cell viability counter screen (AID 1224834). Also: nearly all actives have a fitted effect of over 30% in size. Also: potency is read from the fitted curve at half-maximal effect. The procedure, abridged: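 ERR reporter cells, 2,000 per well, rested 6 h, then exposed to compound in DMSO for 17.5 hours at 37 C. Viability read as fluorescence after 30 min with CellTiter-Fluor.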

The target in test [2] is Luciferin 4-monooxygenase (Photinus pyralis) (UniProt P08659). The test is described as follows: qHTS assay to identify small molecule inhibitors of firefly luciferase (AID 1224835). Also: nearly all actives have a fitted effect of over 25% in size. Also: potency is read from the fitted curve at half-maximal effect. The essentials:
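Biochemical qHTS: compounds run as interplate titrations against purified firefly enzyme, with D-luciferin and ATP each at its KM concentration. Light output recorded by CCD imaging.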
In general terms: Quantitative high-throughput screening tests each substance at several concentrations.

Test [3] is described as follows: qHTS assay to identify small molecule agonists of the constitutive androstane receptor (CAR) signaling pathway - cell viability counter screen (AID 1224836). Also: nearly all actives have a fitted effect of over 45% in size. Also: potency is read from the fitted curve at half-maximal effect. The procedure, abridged: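 Using CellTiter-Fluor, viability of HepG2 cells harbouring hCAR and CYP2B6-2.2kb was measured following 23 h incubation with a 15-concentration compound series plus PK11195 (0.75 uM final).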

Test [4] can be described thus: qHTS assay to identify small molecule antagonists of the constitutive androstane receptor (CAR) signaling pathway - cell viability counter screen (AID 1224837). Also: nearly all actives have a fitted effect of over 45% in size. Also: potency is read from the fitted curve at half-maximal effect. The procedure, abridged:
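HepG2 cells stably carrying hCAR and CYP2B6-2.2kb reporter, stimulated with 50 nM CITCO and compounds at 15 concentrations for 23 h at 37 C. Viability measured by CellTiter-Fluor fluorescence.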

A short description of test [5]: qHTS assay to identify small molecule antagonists of the estrogen related receptor signaling pathway with the pleiotropic PPARgamma coactivator (PGC) from Tox21 10K library - cell viability counter screen (AID 1224840; active = well fitted cell-killing curve with a large enough effect in the repeat runs, not every such curve was filed as active; also: nearly all actives have a fitted effect of over 40% in size; also: potency is read from the fitted curve at half-maximal effect). The procedure, abridged: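 PGC/ERR cells (2,000/well) plated 6 h, then compound-treated for 17.5 h at 37 C. Viability measured by CellTiter-Fluor fluorescence after 30 min at 37 C, multiplexed with the pathway assay.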

The nature of test [6]: qHTS assay to identify small molecule antagonists of the estrogen related receptor signaling pathway with the pleiotropic PPARgamma coactivator (PGC) from Tox21 10K library (AID 1224841; call rule not given here; also: actives are mostly falling curves and most rising ones were filed inactive; nearly all actives have a fitted effect of over 50% in size; also: potency is read from the fitted curve at half-maximal effect). The essentials: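 PGC/ERR cell line, 2,000 cells/well, pre-incubated 6 hours at 37 C, then exposed to compounds for 18 hours at 37 C; luciferase read with One-Glo luminescence after 30 min at room temperature.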

Test [7] in a line: qHTS assay to identify small molecule agonists of the estrogen related receptor signaling pathway with the pleiotropic PPARgamma coactivator (PGC) from Tox21 10K library (AID 1224842). Also: nearly all actives have a fitted effect of over 15% in size. The procedure, abridged: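 PGC/ERR reporter cell line, 2,000 cells per well, incubated 6 h at 37 C before 23 nL compound in DMSO was added. After 18 h at 37 C, One-Glo luminescence read following 30 min at room temperature.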

The nature of test [8]: qHTS assay to identify small molecule agonists of the hypoxia (HIF-1) signaling pathway - cell viability counter screen (AID 1224844; calls by dose curve; also: nearly all actives have a fitted effect of over 50% in size; also: potency is read from the fitted curve at half-maximal effect). The essentials: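 HRE-bla ME-180 cells, 2,000/well in 0.5% dialyzed FBS medium, treated 17 h at 37C with compounds. Viability read in the same wells as the bla reporter, by CellTiter-Glo luminescence after 30 min at room temperature.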
A short description of test [9]: qHTS assay to identify small molecule agonists of H2AX (AID 1224845; active = well fitted activation curve with a large enough effect in the signal ratio in the repeat runs, not every such curve was filed as active; the % refers to the signal ratio). The essentials:
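Wild-type CHO-K1 cells, plated overnight, exposed 3hr at 37C to 15 concentrations (0.76% DMSO final). Lysed, then HTRF anti-pH2AX (S139) cryptate and anti-H2AX-d2 antibodies, 24 hr room temperature; 665/620 nm emission read.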

The nature of test [10]: qHTS assay to identify small molecule agonists of the hypoxia (HIF-1) signaling pathway (AID 1224846; active = well fitted activation curve with a large enough effect in the signal ratio in the repeat runs, not every such curve was filed as active; the % refers to the signal ratio). The procedure, abridged:
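HRE-bla ME-180 beta-lactamase reporter cells in medium with 0.5% dialyzed FBS, pre-incubated 5 h then exposed to compounds 17 h at 37C, 5% CO2; reporter induction read with CCF4-AM FRET substrate.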

Test [11] in a line: qHTS assay to identify small molecule antagonists of the estrogen related receptor (ERR) signaling pathway from Tox21 library (AID 1224848). Also: nearly all actives have a fitted effect of over 50% in size. Also: potency is read from the fitted curve at half-maximal effect. The essentials:
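Luminescent reporter read-out (ONE-Glo) from NTP's ERR cell line after 18 h treatment at 37 C with DMSO-dissolved Tox21 compounds; cells pre-plated 6 h beforehand at 2,000 per well.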

Test [12] is described as follows: qHTS RealTime-Glo MT Cell Viability Assay in HepG2 cells - 24 hour (AID 1224867). Also: nearly all actives have a fitted effect of over 50% in size. The procedure, abridged:
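Viability was tracked continuously by NanoLuc luminescence from prosubstrate reduced by living HepG2 cells, at successive time points over 40 h of compound exposure. Cells with reagent were preincubated 5 h at 37 °C before compound addition.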

A short description of test [13]: qHTS RealTime-Glo MT Cell Viability Assay in HEK293 cells - 32 hour (AID 1224868). Also: nearly all actives have a fitted effect of over 50% in size. Also: potency is read from the fitted curve at half-maximal effect. The procedure, abridged: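 Viability tracked continuously by luminescence as live cells reduce a prosubstrate for NanoLuc; HEK293 cells preincubated 5 h, compound-treated at 37 C, and read at 0, 8, 16, 24, 32 and 40 h.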
The nature of test [14]: A CellTox Green Cytotoxicity Assay to monitor cytotoxicity in HEK293 cells - 0 hour (AID 1224869). Also: nearly all actives have a fitted effect of over 50% in size. Also: potency is read from the fitted curve at half-maximal effect. The procedure, abridged: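 HEK293 cells, 600/well, were preincubated 5 hours and then exposed to compounds at 37 C for up to 40 hours. A cell-impermeant cyanine dye staining dead-cell DNA was read by fluorescence at 0, 8, 16, 24, 32 and 40 h time points.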
Test [15] addresses Thyrotropin receptor (Homo sapiens) (UniProt P16473). The test is described as follows: qHTS assay to identify small molecule agonists of the thyroid stimulating hormone receptor (TSHR) signaling pathway (AID 1224843; calls by dose curve; also: nearly all actives have a fitted effect of over 45% in size). The essentials: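 Steps: seed 800 TSHR-HEK293 cells per well; add test compound and hold 30 min at ambient temperature; dispense cAMP-d2 then anti-cAMP cryptate; incubate 1 h at ambient; measure fluorescence intensity.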

A short description of test [16]: qHTS assay to identify small molecule agonists of H2AX - cell viability counter screen (AID 1224847; calls by dose curve; also: nearly all actives have a fitted effect of over 30% in size; also: potency is read from the fitted curve at half-maximal effect). The procedure, abridged:
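Quantitative HTS viability measurement: CHO-K1 wild-type cells in serum (10% FBS) medium, short 3 hr drug exposure at 37C with 0.76% DMSO, CellTiter-Glo luminescent detection.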

Test [17] in a line: qHTS assay to identify small molecule agonists of the estrogen related receptor (ERR) signaling pathway from Tox21 library (AID 1224849; calls by dose curve; also: nearly all actives have a fitted effect of over 15% in size). The following applies: ERR reporter cell line, ONE-Glo luciferase, 18 h. The essentials: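 ERR reporter cells (NTP line) pre-incubated 6 hours at 37 C, then exposed to compounds for 18 hours at 37 C. ONE-Glo luciferase luminescence was read after 30 minutes at room temperature.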

Test [18] concerns the target Nuclear receptor subfamily 1 group I member 3 (Homo sapiens) (UniProt Q14994). The test is described as follows: qHTS assay to identify small molecule antagonists of the constitutive androstane receptor (CAR) signaling pathway (AID 1224838). Also: nearly all actives have a fitted effect of over 40% in size. Also: potency is read from the fitted curve at half-maximal effect. The procedure, abridged:
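HepG2 cells stably carrying hCAR and a CYP2B6-2.2kb luciferase reporter, seeded 4 hrs before compound (15 concentrations). Stimulated with 50 nM CITCO for 24 hr at 37 C. ONE-Glo luminescence read after 30 min at room temperature.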

Test [19] shares this target. The test is described as follows: qHTS assay to identify small molecule agonists of the constitutive androstane receptor (CAR) signaling pathway (AID 1224839). Also: nearly all actives have a fitted effect of over 15% in size. The essentials:
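Double-stable HepG2 cells (hCAR, CYP2B6-2.2kb) seeded 4 h before compound addition. Exposure 24 h with 0.75 uM PK11195 final. Luciferase detected by ONE-Glo.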

Molecules are shown by their SMILES. “And” between values parts separate entries of the source, which are not always exact repeats. Equal values may be shown once. Records with an inconclusive call do not appear. More than one record can exist for a structure, and the calls need not agree. The source made the active and inactive calls. Unless noted, calls follow the shape of the dose curve; as a rule, active = well fitted curve in the direction sought with a large enough effect in the repeat runs; inconclusive = weak or mixed curves; inactive = no such curve, though single readings can be large; an effect the other way counts as inactive or inconclusive.
% is scaled to controls: 0 for no effect and ±100 for the full control effect.

Nuclear receptor subfamily 1 group I member 3 (Homo sapiens), sequence (Q14994 whole entry, looked up): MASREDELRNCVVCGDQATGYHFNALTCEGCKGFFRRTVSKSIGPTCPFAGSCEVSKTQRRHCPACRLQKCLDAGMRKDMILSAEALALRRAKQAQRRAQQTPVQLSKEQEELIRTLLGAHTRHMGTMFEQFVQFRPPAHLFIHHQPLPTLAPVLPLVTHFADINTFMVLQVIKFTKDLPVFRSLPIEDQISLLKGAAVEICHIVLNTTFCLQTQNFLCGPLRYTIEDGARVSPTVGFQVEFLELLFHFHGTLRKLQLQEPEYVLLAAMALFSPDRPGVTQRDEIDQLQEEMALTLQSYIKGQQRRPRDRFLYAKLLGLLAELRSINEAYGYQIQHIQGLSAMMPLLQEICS
Luciferin 4-monooxygenase (Photinus pyralis), sequence (P08659 whole entry, looked up): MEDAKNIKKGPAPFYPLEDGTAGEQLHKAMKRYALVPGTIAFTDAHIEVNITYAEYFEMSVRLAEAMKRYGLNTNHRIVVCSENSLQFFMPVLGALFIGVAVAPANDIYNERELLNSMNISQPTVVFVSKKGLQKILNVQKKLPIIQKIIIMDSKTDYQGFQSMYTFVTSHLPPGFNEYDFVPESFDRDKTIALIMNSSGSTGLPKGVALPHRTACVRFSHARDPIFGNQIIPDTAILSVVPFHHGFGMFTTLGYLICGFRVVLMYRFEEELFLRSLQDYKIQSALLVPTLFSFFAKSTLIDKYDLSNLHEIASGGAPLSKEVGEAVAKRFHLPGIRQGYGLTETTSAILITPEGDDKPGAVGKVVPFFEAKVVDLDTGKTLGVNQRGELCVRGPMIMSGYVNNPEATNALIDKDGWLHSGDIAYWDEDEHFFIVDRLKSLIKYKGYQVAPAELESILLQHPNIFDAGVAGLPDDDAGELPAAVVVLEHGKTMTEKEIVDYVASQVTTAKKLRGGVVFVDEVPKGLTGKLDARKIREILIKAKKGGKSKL
Thyrotropin receptor (Homo sapiens), sequence (P16473 whole entry, looked up): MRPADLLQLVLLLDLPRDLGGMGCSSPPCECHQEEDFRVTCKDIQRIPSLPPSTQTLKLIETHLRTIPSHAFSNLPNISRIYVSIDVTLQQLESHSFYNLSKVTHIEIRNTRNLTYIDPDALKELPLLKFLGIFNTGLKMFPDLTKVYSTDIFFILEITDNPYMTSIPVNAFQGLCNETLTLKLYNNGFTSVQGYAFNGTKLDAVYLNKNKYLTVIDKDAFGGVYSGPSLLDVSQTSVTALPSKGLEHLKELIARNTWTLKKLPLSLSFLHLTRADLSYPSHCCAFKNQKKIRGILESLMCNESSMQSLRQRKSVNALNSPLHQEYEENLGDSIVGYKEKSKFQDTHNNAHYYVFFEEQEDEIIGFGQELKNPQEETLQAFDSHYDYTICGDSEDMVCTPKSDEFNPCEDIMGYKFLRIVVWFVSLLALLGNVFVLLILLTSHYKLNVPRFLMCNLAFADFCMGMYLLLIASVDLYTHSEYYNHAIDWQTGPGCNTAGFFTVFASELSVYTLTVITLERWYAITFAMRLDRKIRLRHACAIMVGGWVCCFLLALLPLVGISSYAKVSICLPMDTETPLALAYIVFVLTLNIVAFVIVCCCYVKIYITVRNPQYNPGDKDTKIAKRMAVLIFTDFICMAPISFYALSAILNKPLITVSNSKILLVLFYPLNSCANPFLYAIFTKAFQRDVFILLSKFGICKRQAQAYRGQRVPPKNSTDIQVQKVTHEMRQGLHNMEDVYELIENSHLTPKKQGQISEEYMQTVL

On to `ClC1C(Cl)C(Cl)C(Cl)C(Cl)C1Cl` (stereo not drawn), for which the Potency entry in test [1], in test [2], in test [3], in [4], in [5] and in test [7] was “inactive” throughout. The Potency result in test [8], in [9], in test [12] and in test [14] was “inactive” in each case. For the same molecule, the Potency entry in test [6] is “inactive and 68.6 µM (active)”; in [11], “inactive and 48.6 µM (active)”; in test [13] it was “inactive and 54.9 µM (active)”. The molecule was classed as inactive in [10].

Consider `O=C(Nc1ccc(Br)cc1)c1cc(Br)cc(Br)c1O`, for which the Potency result is “inactive and 19.3 µM (active) and 10.6 µM (active)” in test [1]; 3.98 µM (active) and 5.03 µM (active) and 6.92 µM (active) in [2]; 27.2 µM (active) and 16.8 µM (active) in [3]; “inactive and 21.1 µM (active)” in test [5]; 13.6 µM (active) and 13.7 µM (active) and inactive in test [6]; 38.8 µM (active) and 24.5 µM (active) in test [8]. The Potency in [16] was 28.3 µM (active) and 35.7 µM (active) and 39.1 µM (active); in [11] it was 12.2 µM (active); in test [13] it was 21.8 µM (active) and 21.9 µM (active); in [14] it was “inactive and 38.9 µM (active)”. The Potency entry in test [7], in test [15], in test [9] and in test [12] was “inactive” in each case. Further, the activity change, positive = activation in test [17] (at 42.5 µM (top of the series)) is -35.9% (inactive); in test [17] (at 92.4 µM (top of the series)) it was -31.1% (inactive) and -48% (inactive).

Turning to `c1cc(OCC2CO2)ccc1Cc1ccc(OCC2CO2)cc1` (stereo not drawn), the Potency result in [2], in test [3], in test [4], in [18], in test [19] and in [5] was “inactive” in each case. In addition, the Potency entry in [15], in [16], in test [12], in test [13] and in [14] was “inactive” each time.

For the molecule `CCN(CC)C(=O)/C(Cl)=C(\C)OP(=O)(OC)OC`, the Potency entry in test [1], in [2], in test [3], in test [4], in test [5] and in test [15] was “inactive” throughout. The Potency result in test [8], in [9], in test [16], in [12], in test [13] and in test [14] was “inactive” throughout. In addition, the molecule was called inactive in [10].

For the molecule `CCC(C)c1cc([N+](=O)[O-])cc([N+](=O)[O-])c1O` (stereo not drawn), the Potency entry in test [1] is “inactive and 19.3 µM (active)”; in test [5], “inactive and 17.2 µM (active)”; in [6], “inactive and 10.9 µM (active)”; in test [16], “inactive and 28.4 µM (active)”; in [11], “inactive and 13.7 µM (active)”. The Potency entry in [2], in test [18], in [19], in test [7], in test [15] and in [8] was “inactive” throughout. Also, the Potency result in test [9], in test [12], in [13] and in test [14] was “inactive” in each case. The result in [10] was inactive. Also, the activity change, positive = activation in test [17] (at 92.4 µM (top of the series)) was -0.756% (inactive) and -61% (inactive).

Take `COc1ccc(C(CN(C)C)C2(O)CCCCC2)cc1` (stereo not drawn): the Potency entry in test [1], in [2], in [3], in [4], in [5] and in test [15] was “inactive” throughout. Further, the Potency entry in [8], in [9], in test [16], in test [12], in test [13] and in [14] was “inactive” in each case. Further, in test [10], the result was inactive.

As for `Nc1ccc(-c2ccc(N)c(N)c2)cc1N`, the Potency is 48.4 µM (active) in [1] and 35.5 µM (active) in test [2]. For the same molecule, the Potency entry in test [3], in test [4], in test [15], in test [8], in test [16] and in test [12] was “inactive” each time. Also, the Potency result in test [13] and in test [14] was “inactive” throughout. For the same molecule, the call in [10] was inactive.

For `CCOC(=S)S`, the Potency result in test [1], in test [3], in test [19], in test [6], in test [7] and in test [15] was “inactive” each time. Further, the Potency entry in [12], in test [13] and in test [14] was “inactive” in each case. Further, the Potency in test [4] was 32.6 µM (active); in test [18], 24.3 µM (active) and 36.6 µM (active); in test [11], 73 µM (active). Moreover, the activity change, positive = activation in [17] (at 92.4 µM (top of the series)) was -20.1% (inactive) and -29.8% (inactive).
